# In PubChem BioAssay AID1559 (National Center for Advancing Translational Sciences (NCATS), 2009):
# Inconclusive results are not listed. Values without a mark were called inactive. Calls follow the shape of the dose curve; as a rule, active = well fitted curve in the direction sought with a large enough effect; inconclusive = small, poorly fitted or top-dose-only effect, or another doubt; inactive = no such curve, though single readings can be large or run the other way.
# Target: Microtubule-associated protein tau (Homo sapiens) (UniProt P10636)
# Experiment: Confirmation Concentration-Response Assay for Inhibitors of Tau Fibril Formation, Fluorescence Polarization
# Details: recombinant tau K18 P301L (four-repeat tau fragment) heparin fibrillization, Alexa594 FP; series mostly up to 57.1 µM; activity change, negative = inhibition: at the top concentration
# Description: NIH Molecular Libraries Probe Production Network [MLPCN] NIH Chemical Genomics Center [NCGC] MLPCN Grant: X01 MH083262-01 Assay Provider: Carlo Ballatore, University of Pennsylvania NCGC Assay Overview: The microtubule-associated protein tau is an abundant protein in the axons of neurons that stabilizes microtubules. With its ability to modulate microtubule dynamics, tau contributes directly or indirectly, to key structural and regulatory cellular functions. Particularly important is the influence tau exerts on axonal transport, which allows signaling molecules, trophic factors and other essential cellular constituents to travel along the axons. Under pathological conditions, tau becomes sequestered into insoluble aggregates called neurofibrillary tangles. This phenomenon is believed to have pathological consequences by promoting axonal transport deficits that ultimately lead to synaptic dysfunction and neuronal loss. To identify inhibitors of tau aggregation, a heparin-induced tau fibril formation assay was used that employed a recombinantly expressed fragment of tau, K18 (Q242-E372), bearing a P301L mutation (Gustke et al. 1994; Hong et al. 1998). […] Gustke, N., B. Trinczek, et al. (1994). "Domains of tau protein and interactions with microtubules." Biochemistry 33(32): 9511-22. Hong, M., V. Zhukareva, et al. (1998). "Mutation-specific functional impairments in distinct tau isoforms of hereditary FTDP-17." Science 282(5395): 1914-7. Li, W. and V. M. Lee (2006). "Characterization of two VQIXXK motifs for tau fibrillization in vitro." Biochemistry 45(51): 15692-701. von Bergen, M., S. Barghorn, et al. (2001). "Mutations of tau protein in frontotemporal dementia promote aggregation of paired helical filaments by enhancing local beta-structure." J Biol Chem 276(51): 48165-74.
# For screening, 2 uL/well human K18 P301L (15 uM unlabeled and 0.24 uM Alexa 594-labeled tau final concentrations) in reagent buffer (100 mM sodium acetate pH 7) was dispensed into black solid 1536-well plates (Grenier) using a solenoid-based dispenser. Following transfer of 23 nL compound or DMSO vehicle by a pin tool, 2 uL/well heparin (20 uM final concentration) in reagent buffer was added and the plate centrifuged 15 s at 1000 RPM. Plates were incubated 6 hr at 37 C and then 1 uL/well ThT (30 uM final concentration) was added. After a 1 hr ambient incubation, the plates were read by an Envision (Perkin Elmer) to monitor Alexa 594 FP (555 nm excitation and 632 nm emission). Keywords: NIH Roadmap, MLPCN, MLI, MLSMR, NCGC, qHTS, tau, tauopathies, Alzheimer's disease, fibril, neurodegeneration, aggregation
# Sequence of Microtubule-associated protein tau (Homo sapiens) (P10636 561-689 P618L limits assumed): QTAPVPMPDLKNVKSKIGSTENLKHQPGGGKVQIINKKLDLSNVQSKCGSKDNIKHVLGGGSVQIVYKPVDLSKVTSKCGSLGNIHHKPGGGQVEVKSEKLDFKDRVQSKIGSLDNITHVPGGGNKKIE
row,Compound,"activity change, negative = inhibition"
1,Cc1ccc(NCc2cc3cc4c(cc3n(CC(=O)Nc3ccc(C)cc3)c2=O)OCCO4)cc1,-7.5% [at 100 µM]
2,CCOC(=O)c1ccc(-n2nc(C(=O)OCC)c3csc(N)c3c2=O)cc1,-19.3%
3,Cc1sc(N)c2c(=O)n(-c3ccccc3)ncc12,-17.1%
4,NCCc1ccc(O)c(O)c1,-3.85% [at 100 µM]
5,COc1ccc(NC(=O)c2c(NC(=O)Cc3ccccc3)sc3c2CCCC3)cc1,-3.97%
6,Cc1ccc(N(C)S(=O)(=O)c2nnc(NC(=O)C3CCCCC3)s2)cc1,-6% [at 100 µM]
7,COC(=O)C1CCc2sc(N)c(C(=O)OCc3ccccc3)c21 (configuration not stated),-11.9%
8,CN(c1ccccc1)S(=O)(=O)c1nnc(NC(=O)COc2ccccc2)s1,-3.1% [at 100 µM]
9,N#Cc1cccc(NC(=O)c2ccc3c(c2)N(Cc2cccc(Cl)c2)C(=O)c2ccccc2S3(=O)=O)c1,-0.9% [at 100 µM]
10,COc1ccc2c(c1)c(CC(=O)N1CCOCC1)c(C)n2C(=O)c1ccc(Cl)cc1,-2.9% [at 100 µM]
11,O=C(O)CN1C(=O)/C(=C/c2ccc(-c3cccc(Cl)c3)o2)SC1=S,-8.8% [at 100 µM]
12,CC(=O)Nc1sc(C)c2cnn(-c3ccccc3)c(=O)c12,-5.35%
13,COc1ncc(-c2ccccc2)cc1N,-4.28%
14,COC(=O)CSc1nc2ccc(NC(=O)CSc3nnnn3Cc3ccccc3)cc2s1,-9.6% [at 100 µM]
15,O=C(Cc1ccccc1)Nc1sc2c(c1C(=O)Nc1ccc(Cl)cc1)CCCC2,0.795%
16,CC1CCc2c(sc(NC(=O)Cc3ccccc3)c2C(=O)Nc2ccc(Cl)cc2)C1 (configuration not stated),-21%
17,COc1ccc2oc(-c3ccc(NC(=O)c4ccc(N5CCOCC5)c([N+](=O)[O-])c4)cc3)nc2c1,-2.5% [at 100 µM]
18,COc1ccc(OC)c(NC(=O)c2c(NCc3cccs3)sc3c2CCCC3)c1,10.3%
19,O=C(Cc1ccccc1)Nc1sc2c(c1C(=O)Nc1ccc(Cl)cc1)CCOC2,-15.8%
20,CCN(c1ccccc1)S(=O)(=O)c1nnc(NC(=O)C(C)(C)C)s1,-5.3% [at 100 µM]
21,CCOC(=O)c1nn(-c2ccc(OC)cc2)c(=O)c2c(NC(=O)Cc3ccccc3)scc12,2.38%
22,CCOC(=O)c1c(N)sc2c1CCOC2,-6.49%
23,COc1ccc(CNC(=O)Cn2nc(C)n3cccc3c2=O)cc1,-2.55% [at 100 µM]
24,Nc1ccc(-c2ccc3ccccc3n2)cc1,-5.65% [at 100 µM]
25,Cc1ccc(SCc2cc(=O)n(C)[nH]2)cc1,-3.6% [at 100 µM]
26,CCOC(=O)N1CCN(C(=O)CN2C(=O)/C(=C\c3cccc(OC)c3)SC2=S)CC1,-18.3%
27,COc1cc(/C=N/N=C2/NC(=O)C(CC(=O)O)S2)ccc1OCc1ccc(Cl)cc1 (configuration not stated),-7.85% [at 100 µM]
